Bioassay records from PubChem.
G9a block: blocks human histone lysine methyltransferase G9a. Q96KQ7. G9a H3K9 monomethylation, AlphaScreen, 2 h. Potency, µM (highest dose often 102 µM), actives largely listed as inhibitors. actives 8.8% (n = 350,000). AID 504332; note: nearly all actives have a fitted effect of over 75% in size
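Methyltransferase reactions run at room temperature for 2 h (20 nM enzyme, 500 nM biotin-H3K9 peptide, 20 uM SAM) after a 15 min compound preincubation; product detected by AlphaScreen beads and anti-H3K9me1 antibody.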
TDP1 inh: blocks human tyrosyl-DNA phosphodiesterase 1. recombinant TDP1, AlphaScreen DNA substrate cleavage. Potency, µM (top dose mostly 130 µM), most hits filed as inhibitors. actives 0.28% (n = 350,000). AID 485290; note: nearly all actives have a fitted effect of over 40% in size
Target sequence (Q9NUW8 whole entry, looked up): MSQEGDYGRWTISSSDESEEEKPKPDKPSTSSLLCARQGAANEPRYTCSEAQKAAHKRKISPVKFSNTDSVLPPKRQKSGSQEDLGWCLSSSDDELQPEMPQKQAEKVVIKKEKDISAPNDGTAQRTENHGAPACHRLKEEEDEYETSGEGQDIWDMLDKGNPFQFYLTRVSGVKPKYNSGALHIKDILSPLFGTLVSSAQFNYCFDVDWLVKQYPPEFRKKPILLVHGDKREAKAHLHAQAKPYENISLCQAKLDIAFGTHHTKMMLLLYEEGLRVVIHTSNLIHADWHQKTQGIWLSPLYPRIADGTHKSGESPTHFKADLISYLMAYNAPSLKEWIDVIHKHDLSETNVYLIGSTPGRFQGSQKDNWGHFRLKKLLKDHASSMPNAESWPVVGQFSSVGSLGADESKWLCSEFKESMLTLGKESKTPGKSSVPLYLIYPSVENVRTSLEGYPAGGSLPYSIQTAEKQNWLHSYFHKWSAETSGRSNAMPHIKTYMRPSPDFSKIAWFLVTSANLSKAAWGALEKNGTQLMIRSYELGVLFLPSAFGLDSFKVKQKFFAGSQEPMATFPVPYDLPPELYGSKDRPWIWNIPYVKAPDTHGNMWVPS
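AlphaScreen read-out: signal falls as enzyme removes the 3' tyrosine-FITC from a 5'-biotinylated DNA oligo (15 nM, 5 min, RT). Enzyme was E. coli-made recombinant Tdp1 at 1 nM, exposed to compound for 15 min beforehand; beads 10 ug/ml, 10 min.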
HP1b binding inh: blocks HP1-beta chromodomain binding to methylated histone tails. Potency, µM (titrated, usually from 114 µM), hits mostly inhibitors. AID 540317. actives 0.56% (n = 390,000). P83916. AlphaScreen HP1-beta / biotin-H3K9me3 peptide binding; note: nearly all actives have a fitted effect of over 70% in size
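HP1-beta protein (50 nM final) preincubated 30 min at room temperature with biotinylated H3(1-18)K9me3 peptide (50 nM) in PBS pH 7.4, 0.01% Tween-20, then compound added for 30 min. AlphaScreen streptavidin donor/nickel chelate acceptor beads (10 ug/mL final), 30 min dark, luminescence read.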
Sfp PPTase inh: Sfp phosphopantetheinyl transferase inhibition | AID 1490 | actives 3.5% (n = 310,000) | Potency, µM, usual class: inhibitors | Biochemical Sfp PPTase activity, qHTS;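 note: the enzyme is Sfp with the accession as filed and its product quenches rhodamine fluorescence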
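Fluorescence-quenching assay: 15 nM Sfp-PPTase preincubated 15 min at room temperature with compound, then 5 uM rhodamine-CoA and 12.5 uM BHQ-2-labelled YbbR peptide added. Fluorescence (ex 525/em 598 nm) read at start and after 30 min; difference gives rate.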
BAZ2B block: BAZ2B (human) inhibition | Q9UIF8 | Potency, µM (series often up to 114 µM), hits mostly inhibitors | AlphaScreen BAZ2B-H3K14Ac peptide displacement | AID 504333 | actives 4.4% (n = 360,000); note: nearly all actives have a fitted effect of over 60% in size
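Complex of BAZ2B and biotin-H3K14Ac (50 nM apiece) forms over 30 min at RT, then faces library compounds up to 110 uM for another 30 min; AlphaScreen beads added, 20 min dark incubation, luminescence read.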
JMJD2A Tudor inh: JMJD2A Tudor domain (human) inhibition. AID 504339. actives 4.4% (n = 390,000). AlphaScreen JMJD2A-Tudor / H3K4me3 peptide binding. Potency, µM (top dose mostly 114 µM), usual class: inhibitors. O75164; note: nearly all actives have a fitted effect of over 50% in size
Each line names hits and unclear results; the compound was inactive in the other large screens; ! = not active in a repeat. An excerpt weighted towards active compounds, which were near 12% of everything screened. Calls come from the whole dose curve; as a rule, active = well fitted curve in the direction sought with a large enough effect; inconclusive = small, poorly fitted or top-dose-only effect, or another doubt; inactive = no such curve, though single readings can be large; an effect the other way counts as inactive or inconclusive.

Cc1ccn2c(NC3CCCC3)c(-c3ccncc3)nc2c1	none
COc1ccc(OC)c(/C=N/NC(=O)C(O)c2ccccc2)c1 (stereo not given)	none (no result: G9a block)
Nc1cccc2c1C(=O)N(CCOc1ccccc1F)C2=O	none
CCOC(=O)/C=C/C(=O)N1CCc2ccccc21	BAZ2B block inconclusive
CC1CC2(C)C(=CC1=O)CCC1C2C(O)CC2(C)C1CCC2(O)C(=O)CO (stereo not given)	none (no result: G9a block, TDP1 inh, Sfp PPTase inh, BAZ2B block)
O=S(=O)(c1ccccc1)N1CCN(c2nccc(-c3cccs3)n2)CC1	none (no result: G9a block, TDP1 inh, HP1b binding inh, Sfp PPTase inh, BAZ2B block)
CN(CC(=O)Nc1cccc(F)c1)C(=O)c1ccc2c(c1)OCCO2	G9a block 10µM (no result: Sfp PPTase inh)
CC(=O)Nc1ccc(S(=O)(=O)NCCC(=O)Nc2ccc(C)cn2)cc1	none (no result: G9a block)
C=CCNC(=S)N/N=C(\C)c1ccccn1	Sfp PPTase inh 79µM, BAZ2B block 4.5µM, JMJD2A Tudor inh 45µM
CCN(CC)Cc1c(O)c(Cl)cc2c(C)cc(=O)oc12	G9a block inconclusive, TDP1 inh 13µM, HP1b binding inh inconclusive, BAZ2B block 56µM
CCOC(=O)C(=O)N1CCC(C(=O)OCC)CC1	G9a block inconclusive
COc1cc2c3c(c1OC)-c1cc4c(cc1CC3(C#N)N(C(=O)c1ccccc1)CC2)OCO4 (stereo not given)	none (no result: G9a block, TDP1 inh, Sfp PPTase inh, BAZ2B block)
COc1cc(C2C(C(=O)c3ccco3)=C(O)C(=O)N2CC2CCCO2)ccc1O (stereo not given)	G9a block 50.1µM, BAZ2B block inconclusive, JMJD2A Tudor inh inconclusive (no result: TDP1 inh)
O=C(Nc1ccccc1Cl)c1ccccc1Oc1ccc(C(F)(F)F)cc1[N+](=O)[O-]	HP1b binding inh inconclusive, BAZ2B block inconclusive, JMJD2A Tudor inh 50µM
COC(=O)c1ccc(-n2nnnc2SC)cc1	G9a block 10µM, Sfp PPTase inh inconclusive
O=C(/C=C/c1ccc(Br)cc1)NCCCn1ccnc1	none (no result: G9a block, TDP1 inh)
O=[N+]([O-])c1ccc(NC(=S)NCCc2ccc(F)cc2)cc1	G9a block inconclusive, Sfp PPTase inh inconclusive, BAZ2B block 79.4µM, JMJD2A Tudor inh inconclusive
CC1CCCN(c2ncnc3c2cnn3-c2ccc(Cl)cc2)C1 (stereo not given)	none (no result: TDP1 inh)
O=C(Nc1cccc(S(=O)(=O)N2CCOCC2)c1)c1cc(=O)[nH]c2ccccc12	none (no result: G9a block, Sfp PPTase inh, BAZ2B block)
COc1ccc(CCn2c(NCc3ccco3)nc3c2c(=O)[nH]c(=O)n3C)cc1	none
CCN(CC)S(=O)(=O)c1ccc(N2CCOCC2)c(NC(=O)c2ccc(C#N)cc2)c1	G9a block 11.2µM, BAZ2B block inconclusive
Cc1ccc(-n2c(C)cc(C3N=C(N)Nc4nc5ccccc5n43)c2C)c(C)c1 (stereo not given)	HP1b binding inh inconclusive, Sfp PPTase inh inconclusive, BAZ2B block 39.8µM, JMJD2A Tudor inh 39.8µM
Cc1ncc([N+](=O)[O-])n1C[C@H](O)CCl	none (no result: HP1b binding inh, BAZ2B block, JMJD2A Tudor inh)
COc1cc(CNCc2ccccn2)ccc1OCC(=O)NC(C)(C)C	BAZ2B block 50µM, JMJD2A Tudor inh inconclusive
O=C(Oc1cccc(C(=S)N2CCOCC2)c1)c1ccc([N+](=O)[O-])cc1[N+](=O)[O-]	G9a block 25.1µM, HP1b binding inh inconclusive, Sfp PPTase inh inconclusive, BAZ2B block inconclusive
O=C(O)c1ccccc1C=NNc1ccc([N+](=O)[O-])cn1	none (no result: G9a block, TDP1 inh, Sfp PPTase inh, BAZ2B block)
CCCOC(=O)c1cccc(Nc2nc(CCC)cc(=O)[nH]2)c1	none (no result: Sfp PPTase inh)
CCOC(=O)c1[nH]cnc1C(=O)Nc1ccc(C)cc1	G9a block inconclusive (no result: TDP1 inh)
COCCN1C(=O)C(=O)/C(=C(/O)c2ccc(C)cc2)C1c1ccccn1 (stereo not given)	G9a block 50µM
Cc1cccc(S(=O)(=O)Nc2cccc(-c3ccc(N4CCCCC4)nn3)c2)c1	none (no result: Sfp PPTase inh)
COc1ccccc1N(CC(=O)Nc1ccc2c(c1)OCO2)S(=O)(=O)c1ccccc1	G9a block 28.2µM, BAZ2B block 56.2µM, JMJD2A Tudor inh inconclusive
CC(C)(C)c1ccc(C(=O)N/C(=C\c2ccco2)C(=O)O)cc1	G9a block inconclusive
CCOc1ccccc1CN1CCC(O)CC1	HP1b binding inh inconclusive, BAZ2B block inconclusive, JMJD2A Tudor inh 5.6µM
O=C(O)/C=C/c1cc(F)c(S(=O)(=O)N2CCN(S(=O)(=O)c3ccc4c(c3)OCCO4)CC2)cc1F	TDP1 inh 50.1µM, JMJD2A Tudor inh inconclusive (no result: G9a block, HP1b binding inh, Sfp PPTase inh, BAZ2B block)
Cc1c(O)c2ccccc2n(-c2ccccc2)c1=O	none (no result: G9a block, TDP1 inh, Sfp PPTase inh, BAZ2B block)
O=C(CSCc1ccc(F)cc1)NCc1ccc(F)cc1	JMJD2A Tudor inh 100µM!
CCN(CC(=O)Nc1c(F)cccc1F)C(=O)c1cccc(S(=O)(=O)N2CCCc3ccccc32)c1	none (no result: G9a block, TDP1 inh, Sfp PPTase inh, BAZ2B block)
Cc1ccc(Nc2nc3ccccc3o2)cc1F	JMJD2A Tudor inh 11.2µM
Cc1ccc(S(=O)(=O)N(C)C(C)CCc2ccco2)cc1 (stereo not given)	none (no result: Sfp PPTase inh)
O=C1C=CC(=O)N1CCCCCCN1C(=O)C=CC1=O	G9a block 1.6µM, HP1b binding inh inconclusive, Sfp PPTase inh 3.5µM, JMJD2A Tudor inh 18µM
COc1ccc(-c2csc3ncnc(N4CCN(S(=O)(=O)c5ccc(C(C)=O)cc5)CC4)c23)cc1	none (no result: TDP1 inh, Sfp PPTase inh)
CCN(CC)c1ccc(NC(=O)c2ccccc2Br)cc1S(=O)(=O)Nc1ccccc1OC	G9a block 1.3µM, HP1b binding inh 6.3µM, Sfp PPTase inh 3.2µM, BAZ2B block inconclusive, JMJD2A Tudor inh 18µM
COc1cccc(C(=O)Nc2cc(NC(=O)c3cccs3)ccc2C)c1	TDP1 inh 6.31µM
Cc1cc(NS(=O)(=O)c2ccc(NC(=O)CN3C(=O)NC(C)(c4ccccc4)C3=O)cc2)nc(C)n1 (stereo not given)	G9a block 14.1µM (no result: Sfp PPTase inh)
CNC(=O)c1sc2nc(-c3ccc(OC)cc3)cn2c1C	G9a block 50µM, BAZ2B block inconclusive
CN(Cc1cccs1)c1ncnc2ccc(-c3ccc4cnn(C)c4c3)cc12	none (no result: G9a block, TDP1 inh, HP1b binding inh, Sfp PPTase inh, BAZ2B block)
COc1ccc(C2C(C#N)=C(N)Nc3nc4ccccc4n32)cc1 (stereo not given)	G9a block inconclusive
